Compounds with a hit are over-represented: about 3.8% of the library has one in this group of screens.
HT1080-NT tox = kills 2HG-producing HT-1080-NT fibrosarcoma cells | Potency, µM (highest dose often 46.1 µM), inactives show top-dose activity, negative = less viability, hits mostly cytotoxic | HT-1080-NT fibrosarcoma viability, CellTiter-Glo ATP luminescence, 48 h | 360,000 compounds, 1.6% hits;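 also: NT is the 2HG producing partner of a matched IDH1 knockdown line; 0% = DMSO-treated cells and -100% = media-only wells without cells; nearly all actives have a fitted effect of over 55% in size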
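HT-1080-NT; 750 cells/well; 5% FBS RPMI; 48 h compound, 37 degrees C; CellTiter-Glo luminescence; curve fitting and curve-class assignment.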
TGFb inhibitor = inhibitors of TGF-b signaling. Potency, µM (series often up to 46.1 µM), inactives show at the top dose activity, negative = inhibition, usual class: inhibitors. HepG2 CAGA-GFP TGF-b/SMAD3 reporter, GFP fluorescence, 18 h; TGF-beta stimulated, 500 pg/mL final. 410,000 compounds, 1.2% hits; also: % is scaled to controls: 0 for no effect and ±100 for the full control effect; nearly all actives have a fitted effect of over 65% in size
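Inhibition of TGF-beta-driven CAGA-GFP reporter expression in HEPG2 cells is measured by cellular GFP fluorescence after 18 h stimulation with 500 pg/mL recombinant TGF-beta in 1% FBS medium at 37 degrees C.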
HepG2 tox-1 = HepG2 cytotoxicity, counter-screen for TGF-b inhibitors; HepG2 CAGA-GFP viability, ATP luminescence, 18 h; Potency, µM (titrated, usually from 46.1 µM), inactives show at the highest dose activity change, negative = cytotoxicity, most hits filed as cytotoxic; 410,000 compounds, 0.76% hits; AID 588856
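CellTiter-Glo luminescence gave cytotoxicity after 18 hours at 37 degrees C. The cells were HepG2 CAGA-GFP in 1% FBS DMEM, stimulated with 500 pg/mL TGF-beta after compound addition. %Activity was normalised to no-cell wells (complete cell-killing) and DMSO (no toxicity), and curves were fitted and classified.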
HT1080 IDH1KD tx = HT-1080 IDH1 knockdown cell toxicity (counter line); AID 686971; Potency, µM (highest dose often 46.1 µM), for the others: at the top dose activity, negative = toxicity, usual class: cytotoxic; 360,000 compounds, 2% hits; HT-1080 IDH1 knockdown viability, ATP luminescence, 48 h;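 also: 0% = DMSO wells and -100% = cell-free medium wells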
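Using the IDH1-knockdown HT-1080 line run in the same batch and compound series as the NT line, viability after 48 h at 37 °C was determined by CellTiter-Glo luminescence and expressed as % activity.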
ATXN viability = viability counter-screen for ATXN expression inhibitors; Potency, µM (series often up to 56.7 µM), usual class: cytotoxic; S2 cells (HEK-293 line with an ATXN2-luciferase reporter) viability, CellTiter-Fluor protease fluorescence, 24 h; 400,000 compounds, 0.49% hits; also: nearly all actives have a fitted effect of over 40% in size
ATXN2 expr inh = inhibitors of ATXN2 expression; Potency, µM (top dose mostly 57 µM), for inactives: at the top dose activity change, negative = inhibition, actives largely listed as inhibitors; AID 1745845; HEK-293 ATXN2-luciferase reporter, luminescence, 24 h; 360,000 compounds, 0.72% hits; also: % is scaled to controls: 0 for no effect and ±100 for the full control effect; nearly all actives have a fitted effect of over 55% in size
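qHTS (up to 57 uM final) was run with 24 h compound exposure of reporter cells at 37 °C. Each well was multiplexed: SteadyGlo luminescence measured ATXN2-luciferase expression after a fluorogenic Gly-Phe-AFC viability readout (25 uM final).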
TGFb confirm = confirmation of TGF-b signaling inhibitors in HepG2 reporter cells; shares compounds with TGFb inhibitor; HepG2 CAGA-GFP TGF-b reporter, GFP fluorescence, 18 h; cells stimulated with TGF-beta, 500 pg/mL; Potency, µM (top dose mostly 46.1 µM), for inactives: at the top dose activity, negative = inhibition, most hits filed as inhibitors; 1,600 compounds, 63% hits; AID 720534; also: % is scaled to controls: 0 for no effect and ±100 for the full control effect; nearly all actives have a fitted effect of over 65% in size
HepG2 tox-2 = counter-screen for TGF-b inhibitors: cytotoxicity in HepG2 cells; Potency, µM (doses to about 46.1 µM), for the others: at the top dose activity, negative = cytotoxicity, hits mostly inhibitors; shares compounds with TGFb inhibitor; 1,600 compounds, 27% hits; HepG2 CAGA-GFP viability, ATP luminescence, 18 h; cells stimulated with TGF-beta, 500 pg/mL; also: % is scaled to controls: 0 for no effect and ±100 for the full control effect; nearly all actives have a fitted effect of over 70% in size
TGFb CCL64 inh = orthogonal confirmation of TGF-b inhibitors in CCL64 cells; shares compounds with TGFb inhibitor; CCL64 CAGA-GFP reporter, TGF-b stimulated, GFP fluorescence, 18 h; Potency, µM (series often up to 46.1 µM), inactives show at the top dose activity, negative = inhibition, usual class: inhibitors; 1,600 compounds, 41% hits; AID 720536; also: nearly all actives have a fitted effect of over 65% in size
TGFb COP inh = validation of TGF-b inhibitors in HepG2 COP promoter reporter; Potency, µM (series often up to 46.1 µM), for the others: at the top dose activity, negative = inhibition, usual class: inhibitors; shares compounds with TGFb inhibitor; AID 720537; 1,600 compounds, 3% hits; HepG2 COP-GFP TGF-b reporter, GFP fluorescence, 18 h; cells stimulated by added recombinant TGF-beta; also: nearly all actives have a fitted effect of over 70% in size
* = called active by the depositor; i = inactive; ? = inconclusive; . = not tested or not shown. Calls follow the shape of the dose curve; as a rule, active = well fitted curve in the direction sought with a large enough effect; inconclusive = small, poorly fitted or top-dose-only effect, or another doubt; inactive = no such curve, though single readings can be large; an effect the other way counts as inactive or inconclusive. Potency is read from the fitted curve at half-maximal effect.

SMILES	HT1080-NT tox	TGFb inhibitor	HepG2 tox-1	HT1080 IDH1KD tx	ATXN viability	ATXN2 expr inh	TGFb confirm	HepG2 tox-2	TGFb CCL64 inh	TGFb COP inh
C=C(C)COc1ccc(-c2[nH]ncc2-c2ccc(OC)cc2)c(O)c1	-15%	8.9µM*	-122%	-10%	?	.	?	?	23µM*	?
C/C(=N\NC(=O)c1ccccc1OCc1ccc(F)cc1)c1ccccn1	?	11µM*	-12%	?	?	.	15µM*	?	8.2µM*	1%
COc1ccccc1CNCC(O)(c1ccc(F)cc1)c1ccc(F)cc1	-17%	?	-48%	-12%	?	.	.	.	.	.
CCOC(=O)N1CCN([N+]([O-])=NOc2ccc([N+](=O)[O-])cc2C#N)CC1	.	.	.	.	.	8%	.	.	.	.
CC[C@@H](CC1CCCCC1)C(=O)N(Cc1ccccc1)c1ccccc1	-4%	2.5µM*	-23%	-4%	i	-17%	-17%	?	?	9%
O=C(O)C1=CC(O)C(O)[C@H](O)C1 (stereo not given in full)	.	.	.	.	.	1%	.	.	.	.
NC(=O)c1cc([N+](=O)[O-])c(Cl)cc1NCc1ccncc1	0%	?	6%	4%	?	-4%	18µM*	-28%	-9%	18%
COc1ccccc1CNC(=O)C(Cc1c[nH]c2ccccc12)NC(=O)OCc1ccccc1 (stereo not given)	-16%	11µM*	-10%	-13%	?	-3%	?	?	?	25%
COc1cc2c(cc1-c1c(C)noc1C)ncc1[nH]c(=O)n([C@H](C)c3ccccn3)c12	.	.	.	.	.	194%	.	.	.	.
CC[C@]1(O)CC2CN(CCc3c([nH]c4ccccc34)[C@@](C(=O)OC)(c3cc4c(cc3OC)N(C)[C@H]3[C@@](O)(C(=O)OC)[C@H](OC(C)=O)[C@]5(CC)C=CCN6CC[C@]43[C@@H]65)C2)C1 (stereo not given in full)	.	?	-28%	.	.	.	.	.	.	.
Cc1cc(NC(=O)CS(=O)(=O)c2cn(Cc3cccc(Br)c3)c3ccccc23)no1	?	10µM*	-10%	21µM*	?	?	12µM*	-15%	?	31%
CC[C@]12c3[nH]c4ccc(Cl)cc4c3CCN1C(=O)[C@@H](CC(=O)NCc1cccc(C(F)(F)F)c1)C[C@@H]2C(=O)N1CCN(C(=O)C2CC2)CC1	?	14µM*	-8%	?	?	?	-77%	?	?	61%
CCCCCCCC/C=C\CCCCCCCC(=O)OC[C@@H](O)[C@H]1OC[C@H](O)[C@H]1O	.	.	.	.	i	.	.	.	.	.
